This note sets out measurements from article PMC4336329 (PLoS ONE, 2015).

Out of some 310,000 compounds screened, about 14,000 (4.5%) showed an effect of 50% or more. The effect is printed as a negative number. This excerpt belongs to a sample that is enriched for strong results.
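Further: peak tail current of the secondary pulse compared with the same well before compound.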

Chain of human ether-à-go-go-related gene (hERG) potassium channel (Q12809 whole entry, looked up): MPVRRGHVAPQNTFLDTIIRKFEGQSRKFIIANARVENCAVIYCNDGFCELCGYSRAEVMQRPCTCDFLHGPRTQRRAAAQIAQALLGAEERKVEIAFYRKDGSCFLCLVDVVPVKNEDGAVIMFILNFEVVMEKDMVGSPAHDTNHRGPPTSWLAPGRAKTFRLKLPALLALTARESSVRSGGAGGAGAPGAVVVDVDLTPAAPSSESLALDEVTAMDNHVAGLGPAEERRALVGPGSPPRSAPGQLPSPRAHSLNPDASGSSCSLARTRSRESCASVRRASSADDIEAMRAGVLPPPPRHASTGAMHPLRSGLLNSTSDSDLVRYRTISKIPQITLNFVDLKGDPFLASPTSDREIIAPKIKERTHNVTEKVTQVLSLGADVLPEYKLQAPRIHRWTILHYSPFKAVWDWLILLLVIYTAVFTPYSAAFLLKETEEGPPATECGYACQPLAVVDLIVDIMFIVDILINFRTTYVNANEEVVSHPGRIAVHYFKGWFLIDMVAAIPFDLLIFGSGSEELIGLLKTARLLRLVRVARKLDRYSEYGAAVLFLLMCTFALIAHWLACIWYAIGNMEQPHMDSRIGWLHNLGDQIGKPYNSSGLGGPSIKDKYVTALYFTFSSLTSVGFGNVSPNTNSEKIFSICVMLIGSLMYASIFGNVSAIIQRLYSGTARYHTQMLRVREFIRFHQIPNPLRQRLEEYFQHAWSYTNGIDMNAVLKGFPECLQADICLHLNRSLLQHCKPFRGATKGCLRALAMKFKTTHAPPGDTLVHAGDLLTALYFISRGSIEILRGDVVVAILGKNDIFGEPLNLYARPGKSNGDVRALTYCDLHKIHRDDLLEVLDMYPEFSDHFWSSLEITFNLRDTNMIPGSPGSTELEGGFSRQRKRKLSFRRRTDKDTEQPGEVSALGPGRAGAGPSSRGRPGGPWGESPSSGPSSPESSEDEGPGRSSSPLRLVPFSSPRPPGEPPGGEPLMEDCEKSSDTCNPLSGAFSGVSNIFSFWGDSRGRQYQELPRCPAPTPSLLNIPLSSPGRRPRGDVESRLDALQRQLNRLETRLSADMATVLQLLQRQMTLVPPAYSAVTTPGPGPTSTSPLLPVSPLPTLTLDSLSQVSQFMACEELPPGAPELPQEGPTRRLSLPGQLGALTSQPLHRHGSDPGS

The test concerns the target human ether-à-go-go-related gene (hERG) potassium channel (human, UniProt Q12809). The experiment in a line: primary screen, population patch clamp on CHO cells stably expressing hERG; higher = less effect of the substance.
`CC(C)C(O)(C#CCN1CCCCC1)C(C)C`: the “hERG current change (%, negative = inhibition) at 10uM” value is on record as -1.16%. `COc1ccccc1CCNC(=O)c1c(C)nn(CC(C)C)c1Cl`: the “hERG current change (%, negative = inhibition) at 10uM” value amounted to -4.9%.

`Cc1c(Br)c(C(F)(F)F)nn1CC(=O)NCc1ccccc1`: the “hERG current change (%, negative = inhibition) at 10uM” value stood at 31.8%.

Turning to `Cl.OCCNc1nc(Nc2ccc(Br)cc2)nc2ccccc12`, the “hERG current change (%, negative = inhibition) at 10uM” value is on record as -36.3%. The figure for `CC(C)CCNC(=O)c1ccc2c(SCC(=O)O)c3c(nc2c1)CCCC3` is -2.6%; for `N#Cc1cccc(NC(=O)CN2C(=O)NC(Cc3ccccc3)C2=O)c1` (stereo not shown) it is 2.91%. The figure for `COc1cc(NC(=O)CCc2nnc3ccc(N4CCCC4)nn23)cc(OC)c1OC` is 6.49%. Take `COc1ccc(Nc2nc(NCCCN3CCOCC3)nc(N)c2[N+](=O)[O-])cc1`: the “hERG current change (%, negative = inhibition) at 10uM” value is -22%. As for `CC(=O)c1ccc(N2CCN(c3ccc(S(=O)(=O)NCCCN(C)C)cc3[N+](=O)[O-])CC2)cc1`, the figure is -18.1%; as for `O=C(c1ccco1)N1CCN(CC(=O)N2CCCc3c2c(=O)oc2ccc(O)cc32)CC1`, -5.14%; as for `CCN(C(=O)COC(=O)c1ccccc1NCCO)C1CCS(=O)(=O)C1` (stereo not shown), -5.97%.

In the case of `COc1ccc(CCNC(=O)c2ccccc2C(=O)NCCc2ccc(OC)cc2)cc1`, the “hERG current change (%, negative = inhibition) at 10uM” value is recorded as -12%. For the compound `COc1ccc(CCN(C)Cc2cccc3ccccc23)cc1OC`, the “hERG current change (%, negative = inhibition) at 10uM” value is reported as -73.8%. The figure for `COc1ccc(-c2n[nH]c3c2CN(C(=O)c2ccccc2)CC3)cc1` is -6.13%; for `CCN(c1ccccc1)S(=O)(=O)c1cc2c(cc1C)n(C)c(=O)c(=O)n2C` it is -32%. Consider `CCCCOc1ccc(CSc2n[nH]c(C)n2)cc1`, for which the “hERG current change (%, negative = inhibition) at 10uM” value was -1.41%. `COc1ccc2c(c1)sc(N)[n+]2Cc1cc(C)cc2cccnc12.[Br-]`: the “hERG current change (%, negative = inhibition) at 10uM” value was -74%. For the compound `CC(C)Cn1c(SCC(=O)N2CCN(C(=O)c3ccco3)CC2)nc2ccccc2c1=O`, the “hERG current change (%, negative = inhibition) at 10uM” value was -73.2%. As for `Cc1cc(CN2CCC(n3nccc3NC(=O)c3ccccc3C)CC2)n[nH]1`, the figure is -38%. On to `CCOC(=O)C(CC(=O)Nc1nc(C(C)=O)c(C)s1)C(C)c1ccccc1` (stereo not shown), for which the “hERG current change (%, negative = inhibition) at 10uM” value is on record as 2.61%. The figure for `CC(=O)Oc1cccc(N2C(=O)C3C4C=CC(CC4)C3C2=O)c1` (stereo not shown) is 16.1%; for `CCCCC(=O)N/N=C/c1ccc(-c2ccc([N+](=O)[O-])cc2)o1` it is -21.9%. As for `O=S(=O)(Nc1ccc(-c2ccc3nncn3n2)cc1)c1cccc(F)c1`, the figure is 18.1%; as for `COc1ccc2nc(C)cc(NCc3ccc(F)cc3)c2c1`, -61.6%; as for `CO/N=C/c1ccc(Oc2ccc(C)cc2)c([N+](=O)[O-])c1`, 12.1%.

For `COc1ccc(N2CCN(CCN3C(=O)c4ccccc4C3=O)CC2)cc1`, the “hERG current change (%, negative = inhibition) at 10uM” value is on record as 17.6%. As for `COc1cccc(CN(C)C(=O)CSCC(=O)Nc2ccc(C)cc2)c1OC`, the figure is -12.9%; as for `CCn1ncc(CN2CCCC(C(=O)c3cccc(OC(C)C)c3)C2)c1C` (stereo not shown), -19.8%; as for `C=CCN(CC=C)C(=O)C1CCN(S(=O)(=O)c2ccc(-n3cnnn3)cc2)CC1`, -54.4%. As for `COc1ccc(S(=O)(=O)N2CCCCC2)cc1NC(=O)CCNC(=O)c1ccccc1Cl`, the figure is -11%.

For `COc1cccc(Nc2cc(C)nc3nc(C)nn23)c1`, the “hERG current change (%, negative = inhibition) at 10uM” value turned out to be -12.8%. As for `O=C1CC[C@@H](CN(Cc2ccccc2)Cc2cn[nH]c2-c2cc3ccccc3o2)N1`, the figure is -6.77%; as for `CN1CCN(Cc2c(O)ccc3occ(C(=O)c4ccccc4)c23)CC1`, -39.3%. As for `Br.Cc1ccc(Cn2c(=N)n(CC(=O)c3ccccc3)c3ccccc32)cc1`, the figure is -72.2%; as for `CCOc1nc2cnccc2n(CC(=O)Nc2ccccc2C(=O)OC)c1=O`, -1.11%.

Consider `Cc1ccc(NC(=S)NC(=O)/C=C/c2ccco2)c(O)c1`, for which the “hERG current change (%, negative = inhibition) at 10uM” value came to 2.91%. `CCc1ccc(-c2cn3c(n2)SCC3)cc1`: the “hERG current change (%, negative = inhibition) at 10uM” value is listed as 4.12%.

`COc1cccc(CNC(=O)C(=O)N2CCC3(CC2)OCCN3S(=O)(=O)c2ccc(C)cc2)c1`: the “hERG current change (%, negative = inhibition) at 10uM” value is -57%. As for `CC(C)CN(C(=O)COC(=O)c1cccc2ccccc12)c1c(N)n(Cc2ccccc2)c(=O)[nH]c1=O`, the “hERG current change (%, negative = inhibition) at 10uM” value was 6.01%. The figure for `CCC(C)NC(=S)N(CCc1ccccc1)Cc1cc2cc(OC)c(OC)cc2[nH]c1=O` (stereo not shown) is -32.4%. Consider `CN1CCN(c2ccccc2NC(=O)c2cccc(OCc3ccccc3)c2)CC1`, for which the “hERG current change (%, negative = inhibition) at 10uM” value was -78.9%. Consider `CCc1ccc(-n2c(=O)c3ccc(C(=O)NCCc4ccccc4)cc3n(CC(N)=O)c2=O)cc1`, for which the “hERG current change (%, negative = inhibition) at 10uM” value is given as 14.6%. The figure for `COc1ccccc1N1CCN(C(=O)Nc2cccc(C)c2)CC1` is -3.99%. The figure for `O=C(NNS(=O)(=O)c1ccccc1[N+](=O)[O-])c1cc2ccccc2cc1O` is -10.9%. For the compound `COc1ccc(CNc2nc3nc(-c4ccccc4)cc(=O)n3[nH]2)cc1OC`, the “hERG current change (%, negative = inhibition) at 10uM” value came out at -13.1%. The figure for `Cc1c(C(=O)Nc2ccc(Cl)cc2)c2ccccn2c1CCc1ccncc1` is -5.68%. The figure for `CCCCN(CC)C(=S)Nc1ccc2nc3n(c(=O)c2c1)CCCCC3` is -59%; for `Cn1c(SCC(=O)Nc2ccccc2[N+](=O)[O-])nnc1C(F)(F)F` it is -3.31%. In the case of `O=C1Nc2ccc(C(F)(F)F)cc2N2CCCC12` (stereo not shown), the “hERG current change (%, negative = inhibition) at 10uM” value is -1.52%.

In the case of `O=C(CCCc1ccccc1)NCCCc1ccccc1`, the “hERG current change (%, negative = inhibition) at 10uM” value was -10.9%. For the compound `O=C(NC(Nc1nc2ccc([N+](=O)[O-])cc2s1)(C(F)(F)F)C(F)(F)F)c1ccccc1`, the “hERG current change (%, negative = inhibition) at 10uM” value is reported as -6.48%. With `CC(=O)Nc1ccc(NC(=O)c2cccc(S(=O)(=O)N(C)C3CCCCC3)c2)cc1`, the “hERG current change (%, negative = inhibition) at 10uM” value is 6.97%. As for `O=S(=O)(c1ccccc1)N1CCC(Oc2ccc(-n3cnnn3)cc2)CC1`, the figure is -74.8%; as for `COc1ccc2oc(=O)c(-c3csc(Nc4cccc(O)c4)n3)cc2c1`, 25.8%.

With `Nn1c(SCC(=O)NC2CCCCC2)nnc1-c1ccccc1F`, the “hERG current change (%, negative = inhibition) at 10uM” value was -3.17%. The figure for `COc1cc(Cl)ccc1NC(=O)COc1ccccc1C(=O)N1CCN(c2ccc(O)cc2)CC1` is -53.9%; for `COc1ncnc(-c2ccccc2)c1-c1ccccc1` it is 1.86%; for `O=C(c1ccco1)N1CCN(C(=O)c2ccc(COc3ccc4c(c3)CCC4)o2)CC1` it is -69%.
